Results taken from the antibiotic and cytotoxicity screens of Wong et al. (2023).
Screen size: about 39,000 compounds; about 500 (1.3%) were called active. What follows is part of a selection rich in actives, with near analogues and random picks from the rest.

Tested on: S. aureus RN4220
Experiment: growth inhibition call (relative growth <= 0.2)
Conditions: 50 µM

Row | SMILES | growth inhibition call
1 | Cc1cc(C(=O)O)n[nH]1 | inactive
2 | COCC(=O)Nc1ccc2c(c1)C(=O)N(C)C[C@@H](OC)[C@H](C)CN(Cc1cccc(F)c1)[C@H](C)CO2 | inactive
3 | C[C@H]1CN([C@@H](C)CO)C(=O)CCCn2nncc2CO[C@H]1CN(C)C(=O)Nc1ccc(C(F)(F)F)cc1 | active
4 | OCc1c[nH]c2ccccc12 | inactive
5 | C[C@H](CO)N1C[C@H](C)[C@@H](CN(C)S(C)(=O)=O)Oc2cc(-c3ccccc3F)ccc2S1(=O)=O | inactive
6 | Cc1ccc(C)c(Cc2cc(Cl)ccc2Cl)c1 | inactive
7 | O=C(C[C@@H]1C[C@@H]2c3cc(NS(=O)(=O)c4ccc(F)cc4)ccc3O[C@@H]2[C@H](CO)O1)NCc1cccc(F)c1 | inactive
8 | CN1C(=O)[C@H]2[C@H](C1=O)[C@H]1C=C(c3ccc(CO)cc3)[C@@H]2[C@H](c2cccs2)N1Cc1cccc(OC(F)(F)F)c1 | active
9 | CCC[C@@H]1C[C@@H](C(=O)N[C@@H]([C@H]2O[C@H](SC)[C@H](O)[C@@H](O)[C@H]2O)[C@@H](C)O)N(C)C1 | active
10 | CC[C@H]1OC(=O)[C@H](C)[C@@H](O[C@H]2C[C@@](C)(OC)[C@@H](O)[C@H](C)O2)[C@@H](C)[C@@H](O[C@H]2O[C@H](C)C[C@H](N(C)C)[C@H]2O)[C@](C)(O)C[C@@H](C)C(=O)[C@H](C)[C@@H](O)[C@]1(C)O | active
11 | CN(C)CC(=O)N[C@H]1CC[C@H](CCNC(=O)C2CCC2)O[C@@H]1CO | inactive
12 | O=C1CN(/N=C/c2ccc([N+](=O)[O-])o2)C(=O)N1 | active
13 | COC(=O)N/N=C/c1ccc([N+](=O)[O-])o1 | inactive
14 | C[C@H]1CN([C@@H](C)CO)C(=O)c2cc(NC(=O)Cn3cnnn3)ccc2O[C@H]1CN(C)Cc1ccc(Cl)c(Cl)c1 | inactive
15 | Cn1cnc(CCNC(=O)C[C@H]2CC[C@@H]3[C@H](COC[C@@H](O)CN3C(=O)Nc3ccc(Cl)cc3)O2)c1 | inactive
16 | C[C@H](CO)N1C[C@H](C)[C@@H](CN(C)Cc2ccc(C(F)(F)F)cc2)OCCCC[C@H](C)Oc2ccc(NC(=O)c3ccccc3)cc2C1=O | inactive
17 | CC(=O)C1CCC2C3CC=C4CC(OC(=O)CCC(=O)O)CCC4(C)C3CCC12C (centres undefined) | inactive

Row | SMILES | growth inhibition call
18 | CC1CN(c2c(F)c(N)c3c(=O)c(C(=O)O)cn(C4CC4)c3c2F)CC(C)N1 (centres undefined) | inactive
19 | COc1ccc(S(=O)(=O)Nc2ccc3c(c2)C(=O)N([C@H](C)CO)C[C@@H](C)[C@@H](CN(C)C(=O)C2CCCCC2)OCCCC[C@@H](C)O3)cc1 | inactive
20 | Cc1ccc(S(=O)(=O)Nc2ccc3c(c2)C(=O)N([C@@H](C)CO)C[C@H](C)[C@@H](CN(C)C(=O)Nc2ccc(C(F)(F)F)cc2)OCCCC[C@H](C)O3)cc1 | inactive
21 | C[C@@H]1CN([C@H](C)CO)C(=O)c2ccccc2-c2ccccc2CO[C@@H]1CN(C)Cc1ccc(C(F)(F)F)cc1 | inactive
22 | COc1ccc(S(=O)(=O)N(C)C[C@@H]2Oc3cc(C4=CCCC4)ccc3S(=O)(=O)N([C@@H](C)CO)C[C@@H]2C)cc1 | inactive
23 | COc1ccc(S(=O)(=O)N(C)C[C@@H]2Oc3ccc(NS(=O)(=O)c4cccs4)cc3CC(=O)N([C@@H](C)CO)C[C@H]2C)cc1 | inactive
24 | Cc1cc(Cl)cc2sc(N(Cc3ccccn3)C(=O)c3ccc(S(=O)(=O)N4CCCC4)cc3)nc12 | inactive
25 | CN[C@@H]1[C@@H](C)O[C@@H](O[C@H]2[C@H](C)O[C@@H](O[C@@H]3/C(C)=C/C[C@@H]4C[C@@H](C[C@]5(C=C[C@H](C)[C@@H](C(C)C)O5)O4)OC(=O)[C@@H]4C=C(C)[C@@H](O)[C@H]5OC/C(=C\C=C\[C@@H]3C)[C@]54O)C[C@@H]2OC)C[C@H]1OC | active
26 | C[C@H]1CN([C@@H](C)CO)C(=O)CCCn2cc(nn2)CO[C@H]1CN(C)S(=O)(=O)c1ccc(C#N)cc1 | inactive
27 | CS(=O)(=O)c1ccc(C(O)C(CO)NC(=O)C(Cl)Cl)cc1 (centres undefined) | inactive
28 | CN(C)CCCNC(=O)C[C@@H]1CC[C@@H]2[C@H](COc3ccc(NC(=O)c4cccc(F)c4)cc3C(=O)N2C)O1 | inactive
29 | CCOC(=O)CCC(=O)OC1C(OC2C(C)C(OC3CC(C)(OC)C(O)C(C)O3)C(C)C(=O)OC(CC)C(C)(O)C(O)C(C)C(=O)C(C)CC2(C)O)OC(C)CC1N(C)C (centres undefined) | active
30 | CC(=O)OC1CC2(C)C(CC(O)C3C4(C)CCC(O)C(C)C4CCC32C)C1=C(CCC=C(C)C)C(=O)O (centres undefined) | active
31 | C[C@@H]1CN([C@@H](C)CO)C(=O)c2cccc(NS(C)(=O)=O)c2O[C@H]1CN(C)C(=O)Nc1ccc(C(F)(F)F)cc1 | active
32 | Cc1noc(C)c1NC(=O)Nc1ccc2c(c1)C(=O)N([C@@H](C)CO)C[C@H](C)[C@H](CN(C)C(=O)NC1CCCCC1)OCCCC[C@@H](C)O2 | inactive
33 | CCOc1ccc(Nc2c3ccccc3nc3ccccc23)cc1 | inactive
34 | C[C@@H]1O[C@@H](O[C@H]2[C@H](Oc3cc(O)c4c(c3)O[C@H](c3ccc(O)cc3)CC4=O)O[C@H](CO)[C@@H](O)[C@@H]2O)[C@H](O)[C@H](O)[C@H]1O | inactive
